Source: PubChem BioAssay (National Center for Advancing Translational Sciences (NCATS))
MCF10A rereplic: inducers of DNA re-replication in MCF 10A breast cells; MCF 10A DNA re-replication, Hoechst nuclear intensity, 48 h; Potency, µM (doses to about 46.1 µM), for the others: at the highest dose activity, positive = re-replication, most hits filed as activators; actives 2.9% (n = 350,000); AID 624296; also: % of control where 0% means no effect; nearly all actives have a fitted effect of over 50% in size
ELG1 genotoxic: induces genotoxicity in HEK293T cells with luciferase-tagged ELG1; HEK293T ELG1-luciferase reporter, luminescence, 16 h; Potency, µM (top dose mostly 46 µM), without a hit: top-dose activity change, positive = activation, hits mostly activators; actives 1.3% (n = 330,000); AID 504466; also: % of control where 0% means no effect; nearly all actives have a fitted effect of over 60% in size
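HEK293T cells expressing luciferase-tagged ELG1 were treated with compound or DMSO for 16 hr at 37°C. Luciferase activity was then read after 30 min with ONE-Glo at room temperature; rising signal flags genetic stress.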
SW480 rerep: DNA re-replication induction in SW480 cells; actives 1.8% (n = 340,000); Potency, µM (series often up to 46.1 µM), without a hit: top-dose re-replication activation, hits mostly activators; AID 624297; SW480 DNA re-replication, Hoechst DNA content imaging, 48 h; also: % of control where 0% means no effect; nearly all actives have a fitted effect of over 55% in size
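Image-based read-out: total Hoechst fluorescence of nuclei (405 nm excitation, 500-530 nm emission), with hits raising the fraction of high-intensity nuclei. SW480 colon cells incubated 48 hr with compounds at 37 C.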
p53 reactivator: re-activators of mutant p53. actives 0.063% (n = 320,000). Potency, µM (titrated, usually from 92.2 µM), for the others: top-dose activity change, positive = activation, actives largely listed as activators. AID 504706. H1299 p53-A138V BP100-luciferase reporter, luminescence, 24 h; also: % of control where 0% means no effect; nearly all actives have a fitted effect of over 45% in size
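H1299 (p53-null), stable ts p53-A138V + BP100-Luc; 1000 cells/well, Opti-MEM/10% FBS; cpd 4 pt, 1:5; 24 h, 37 deg C, 5% CO2; detection reagent 10 min RT; luminescence.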
ELG1 DNA repair: blocks ELG1-dependent DNA repair in HEK293T cells; HEK293T ELG1-luciferase reporter, luminescence, 16 h; DNA damage induced by 5-fluorouridine; Potency, µM (doses to about 46.1 µM), inactives show at the top dose activity change, negative = inhibition, usual class: inhibitors; actives 2.3% (n = 330,000); AID 504467; also: % is scaled to controls: 0 for no effect and ±100 for the full control effect; nearly all actives have a fitted effect of over 55% in size
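5-Fluorouridine DNA damage + compound/DMSO, 2,000 cells/well, 16 h, 37 °C/5% CO2. ONE-Glo, 30 min RT, luminescence. Readout = decrease in reporter signal.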
AT treatment: candidate therapy for ataxia-telangiectasia. F2112 A-T fibroblasts, KAP-1 phosphorylation AlphaLISA; neocarzinostatin DNA damage 30 min before lysis. Potency, µM (doses to about 57.5 µM), for inactives: at the highest dose activation, most hits filed as activators. actives 0.19% (n = 320,000); also: % of control where 0% means no effect; nearly all actives have a fitted effect of over 45% in size
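ATM-like activity read as KAP-1 phosphorylation via AlphaLISA donor/acceptor antibody pairs after lysis and 6 hr at 25C. Cells were ATM-null patient fibroblasts (F2112, hTERT), dosed 60 min, then exposed to the DSB inducer NCS for 30 min.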
An asterisk follows results filed as active; ? = inconclusive; . = no result shown. A selection: hits, their analogues and other compounds. The true share with any hit is near 7.1%. Calls follow the shape of the dose curve; as a rule, active = well fitted curve in the direction sought with a large enough effect; inconclusive = small, poorly fitted or top-dose-only effect, or another doubt; inactive = no such curve, though single readings can be large; an effect the other way counts as inactive or inconclusive. Potency is read from the fitted curve at half-maximal effect.

SMILES	MCF10A rereplic	ELG1 genotoxic	SW480 rerep	p53 reactivator	ELG1 DNA repair	AT treatment
Cc1nc(C)c2c(=O)cc(-c3ccccc3)[nH]c2n1	7.9µM*	11%	8.9µM*	-7%	-1%	0%
CC(=O)C1=C(S(=O)(=O)c2ccc(C)cc2)CS(=O)(=O)C1	15µM*	-5%	15µM*	-7%	-17%	-5%
CC(=O)c1sc(NC(=O)c2cccnc2Cl)nc1C	?	7%	?	10%	21%	1%
O=C(CN1CCN(C(=O)C2CCCO2)CC1)Nc1cc(C(F)(F)F)ccc1Cl (configuration not stated)	2%	-9%	5%	.	-10%	-5%
O=C(Nc1cnc2ccccc2c1)c1cccnc1	1%	4.6µM*	-7%	?	?	12%
COc1ccc(/C=C2/CCCC(CN(C)C)C2=O)cc1 (configuration not stated)	2.9µM*	.	9.2µM*	.	.	.
COc1ccc(OC)c(-c2oc3ccccc3c(=O)c2O)c1	0%	?	?	2%	-26%	-1%
COc1ccccc1NC(=S)NC(=O)c1ccc(-c2ccc(Cl)cc2)o1	?	6%	-1%	5%	15%	8%
COCCCNC(=S)N(CCO)Cc1cc2cc3c(cc2[nH]c1=O)OCCO3	0.65µM*	0%	-69%	4%	-6%	-2%
COc1ccc(OC)c(C2NC(=O)NC(C)=C2C(=O)OCc2ccccc2)c1 (configuration not stated)	9%	1%	-6%	2%	-8%	-3%
COc1ccc(/C=C/C(=O)c2ccc3c(c2)OCO3)c(OC)c1	14%	5.8µM*	?	?	?	-13%
N#Cc1c(-c2ccccc2)c(C#N)c2nc3ccccc3n2c1N	10%	1%	25%	-9%	-15%	2%
Cc1ccc(NC(=O)c2ccc(NCCc3ccccc3)c([N+](=O)[O-])c2)cc1F	18µM*	9%	4%	2%	0%	-1%
O=c1cc(-c2ccc(O)cc2)oc2ccccc12	11%	?	0%	4%	?	1%
C/C(=N\NC(=O)c1ccc(N)cc1)C1CC1	7%	10%	-3%	30%	27%	7%
Cc1ccc(OCC(=O)Nc2ccc3c(c2)OCCO3)cc1C	25%	?	9%	10%	?	1%
CC(Nc1ccc(F)cc1)=[N+](C)CCNS(=O)(=O)c1ccc(Cl)cc1	-8%	-4%	2%	6%	-1%	3%
Cc1sc(NC(=O)c2ccc(=O)n(C)n2)nc1-c1ccccc1	23µM*	0%	-87%	7%	-15%	-2%
O=C1c2ccccc2C(=O)N1CCCCN(C(=O)c1cc([N+](=O)[O-])ccc1Cl)c1ccc(Cl)cc1	12%	-13%	6%	-8%	21µM*	3%
COC(=O)/C=c1/s/c(=C(/C#N)C(=O)N2CCCCC2)n(-c2ccccc2)c1=O	13%	4%	0.33µM*	1%	?	2%
CC(C)CN1CCC(Oc2cccc(C(=O)NCCc3ccccc3)c2)CC1	-1%	20%	10%	40µM*	8%	-5%
Cn1c(C(=O)N2CCc3ccccc3C2)cc2oc3ccccc3c21	?	?	9%	?	?	-1%
O=C(CCCN1CCOCC1)c1ccc2c(c1)OCCO2	?	?	2%	13%	?	13%
